Reference: PubChem BioAssay (NCATS)
“And” between values parts separate entries of the source, which are not always exact repeats. Equal values may be shown once. Results filed as inconclusive are left out. The source made the active and inactive calls. Calls follow the shape of the dose curve; as a rule, active = well fitted curve in the direction sought with a large enough effect; inconclusive = small, poorly fitted or top-dose-only effect, or another doubt; inactive = no such curve, though single readings can be large; an effect the other way counts as inactive or inconclusive.

Assays:
HaCat [1] = assay: Cytotoxic Profiling of Annotated Libraries Using Quantitative High-Throughput Screening (AID 1296008); details: Five cell lines viability, CellTiter-Glo ATP luminescence, 48-72 h; max response: active compounds read low; also: nearly all actives have a fitted effect of over 60% in size
In short: (§1)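 Cytotoxicity was measured as CellTiter-Glo ATP luminescence, read after 10 min at room temperature. Compound treatment of the cells lasted 48 or 72 hr at 37 degrees Celsius in a qHTS format.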

KB-3-1 = assay: as above; details: Five cell lines viability, CellTiter-Glo ATP luminescence, 48-72 h; max response: active compounds read low
In short: as §1

NIH3T3 [2] = assay: as above; details: Five cell lines viability, CellTiter-Glo ATP luminescence, 48-72 h; max response: active compounds read low
In short: as §1

HACAT [3] = assay: qHTS assay to identify novel small-molecules to repurpose for Merkel cell carcinoma treatment (AID 1296009); details: MCC and control cell lines, CellTiter-Glo viability, 72 h; at 44.8 µM (top of the series) unless noted; also: nearly all actives have a fitted effect of over 60% in size
In short: (§2)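 72 hr, 37 degree celsius; NPC 8-pt / MIPE 11-pt dose response; compound pinned in DMSO; CellTiter-Glo, 10 min RT, luminescence; normalized to no-cell and DMSO controls.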

HEK293T [4] = assay: as above; details: MCC and control cell lines, CellTiter-Glo viability, 72 h; at 44.8 µM (top of the series) unless noted
In short: as §2

MCC-13 = assay: as above; details: MCC and control cell lines, CellTiter-Glo viability, 72 h; series mostly up to 46 µM
In short: as §2

MCC-26 = assay: as above; details: MCC and control cell lines, CellTiter-Glo viability, 72 h; series mostly up to 46 µM
In short: as §2

MKL-1 = assay: as above; details: MCC and control cell lines, CellTiter-Glo viability, 72 h; series mostly up to 46 µM
In short: as §2

MKL-2 = assay: as above; details: MCC and control cell lines, CellTiter-Glo viability, 72 h; series mostly up to 46 µM
In short: as §2

NIH3T3 [5] = assay: as above; details: MCC and control cell lines, CellTiter-Glo viability, 72 h; at 44.8 µM (top of the series) unless noted
In short: as §2

UISO = assay: as above; details: MCC and control cell lines, CellTiter-Glo viability, 72 h; series mostly up to 46 µM
In short: as §2

WaGa = assay: as above; details: MCC and control cell lines, CellTiter-Glo viability, 72 h; series mostly up to 46 µM
In short: as §2

C33A = assay: Primary qHTS to identify gynecologic anti-cancer compounds using libraries of approved drugs and bioactive compounds (AID 1345084); details: Gynecologic cancer cell panel viability, ATPlite luminescence, 48 h; series mostly up to 57.5 µM; also: nearly all actives have a fitted effect of over 55% in size
In short: (§3)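 48 h compound exposure at 37 C, 5% CO2; five-point qHTS. ATPlite luminescence readout of cell ATP.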

CAOV3 = assay: as above; details: Gynecologic cancer cell panel viability, ATPlite luminescence, 48 h; series mostly up to 57.5 µM
In short: as §3

CASKI = assay: as above; details: Gynecologic cancer cell panel viability, ATPlite luminescence, 48 h; series mostly up to 57.5 µM
In short: as §3

Es-2 = assay: as above; details: Gynecologic cancer cell panel viability, ATPlite luminescence, 48 h; series mostly up to 57.5 µM
In short: as §3

HeLa = assay: as above; details: Gynecologic cancer cell panel viability, ATPlite luminescence, 48 h; series mostly up to 57.5 µM
In short: as §3

Hek293T [6] = assay: as above; details: Gynecologic cancer cell panel viability, ATPlite luminescence, 48 h, control line for the selectivity index; series mostly up to 57.5 µM
In short: as §3

JEG-3 = assay: as above; details: Gynecologic cancer cell panel viability, ATPlite luminescence, 48 h; series mostly up to 57.5 µM
In short: as §3

OV90 = assay: as above; details: Gynecologic cancer cell panel viability, ATPlite luminescence, 48 h; series mostly up to 57.5 µM
In short: as §3
% is scaled to controls: 0 for no effect and ±100 for the full control effect.

CN1[C@@H]2CC[C@H]1CC(OC(=O)c1c[nH]c3ccccc13)C2 (stereo partly specified)
inactive: max response (HaCat [1]) 0.428% | outcome (HaCat [1]) | max response (KB-3-1) -8.86% and -5.38% | outcome (NIH3T3 [2]) | outcome (HACAT [3]) | outcome (HEK293T [4]) | Potency (MCC-13) | Potency (MCC-26) | Potency (MKL-1) | Potency (MKL-2) | outcome (NIH3T3 [5]) | Potency (UISO) | Potency (WaGa) | Potency (C33A) | Potency (CAOV3) | Potency (CASKI) | Potency (Es-2) | Potency (HeLa) | Potency (Hek293T [6]) | Potency (JEG-3) | Potency (OV90)

O=C1c2ccccc2C(=O)C1c1ccccc1
inactive: outcome (HaCat [1]) | max response (KB-3-1) -18.6% | outcome (NIH3T3 [2]) | outcome (HACAT [3]) | outcome (HEK293T [4]) | Potency (MCC-13) | Potency (MCC-26) | Potency (MKL-1) | Potency (MKL-2) | outcome (NIH3T3 [5]) | Potency (UISO) | Potency (WaGa) | Potency (C33A) | Potency (CAOV3) | Potency (CASKI) | Potency (Es-2) | Potency (HeLa) | Potency (Hek293T [6]) | Potency (JEG-3) | Potency (OV90)

CN1CCN(C(c2ccccc2)c2ccccc2)CC1
inactive: max response (HaCat [1]) -15.7% | outcome (HaCat [1]) | max response (KB-3-1) -11.4% and 1.83% | max response (NIH3T3 [2]) 3.7% | outcome (NIH3T3 [2]) | outcome (HACAT [3]) | Potency (MCC-13) | Potency (MCC-26) | Potency (MKL-1) | Potency (MKL-2) | outcome (NIH3T3 [5]) | Potency (UISO) | Potency (WaGa) | Potency (C33A) | Potency (CAOV3) | Potency (CASKI) | Potency (Es-2) | Potency (HeLa) | Potency (Hek293T [6]) | Potency (JEG-3) | Potency (OV90)

CC(C)(C)NC(=O)[C@@H]1CN(Cc2cccnc2)CCN1C[C@@H](O)C[C@@H](Cc1ccccc1)C(=O)N[C@H]1c2ccccc2C[C@H]1O
inactive: max response (HaCat [1]) -2.17% | outcome (HaCat [1]) | max response (KB-3-1) 9.13% | max response (NIH3T3 [2]) 1.79% and -2.96% | outcome (HACAT [3]) | outcome (HEK293T [4]) | Potency (MCC-13) | Potency (MCC-26) | Potency (MKL-1) | Potency (MKL-2) | Potency (UISO) | Potency (WaGa) | Potency (C33A) | Potency (CAOV3) | Potency (CASKI) | Potency (Es-2) | Potency (HeLa) | Potency (Hek293T [6]) | Potency (JEG-3) | Potency (OV90)

CC(=O)OCC(=O)[C@@]1(O)[C@H](C)C[C@H]2[C@@H]3CCC4=CC(=O)C=C[C@]4(C)[C@@]3(F)[C@@H](O)C[C@@]21C
inactive: max response (HaCat [1]) -3.13% and -0.939% | max response (KB-3-1) 31.1% and 2.64% | outcome (KB-3-1) | max response (NIH3T3 [2]) 4.69% | outcome (NIH3T3 [2]) | outcome (HEK293T [4]) | Potency (MCC-13) | Potency (MCC-26) | Potency (MKL-1) | Potency (MKL-2) | outcome (NIH3T3 [5]) | Potency (UISO) | Potency (WaGa) | Potency (C33A) | Potency (CAOV3) | Potency (CASKI) | Potency (Es-2) | Potency (HeLa) | Potency (Hek293T [6]) | Potency (JEG-3) | Potency (OV90)

CCOC(=O)OC(C)OC1=C(C(=O)Nc2ccccn2)N(C)S(=O)(=O)c2ccccc21 (stereo unspecified)
inactive: outcome (HaCat [1]) | max response (KB-3-1) 2.11% | max response (NIH3T3 [2]) 3.47% | outcome (HACAT [3]) | outcome (HEK293T [4]) | Potency (MCC-13) | Potency (MCC-26) | Potency (MKL-1) | Potency (MKL-2) | Potency (UISO) | Potency (WaGa) | Potency (C33A) | Potency (CASKI) | Potency (Es-2) | Potency (HeLa) | Potency (Hek293T [6]) | Potency (JEG-3) | Potency (OV90)

C[C@H](CCC(=O)O)[C@H]1CC[C@H]2[C@@H]3C(=O)C[C@@H]4CC(=O)CC[C@]4(C)[C@H]3CC(=O)[C@]12C
inactive: outcome (HaCat [1]) | max response (KB-3-1) -9.72% | max response (NIH3T3 [2]) -5.45% | outcome (HACAT [3]) | outcome (HEK293T [4]) | Potency (MCC-13) | Potency (MCC-26) | Potency (MKL-1) | Potency (MKL-2) | Potency (UISO) | Potency (WaGa) | Potency (C33A) | Potency (CAOV3) | Potency (CASKI) | Potency (Es-2) | Potency (HeLa) | Potency (Hek293T [6]) | Potency (JEG-3) | Potency (OV90)

CCCCC(=O)O[C@]1(C(=O)CO)CC[C@H]2[C@@H]3CCC4=CC(=O)CC[C@]4(C)[C@H]3[C@@H](O)C[C@@]21C
inactive: outcome (HaCat [1]) | max response (KB-3-1) -2.52% | max response (NIH3T3 [2]) 1.69% | outcome (HACAT [3]) | Potency (MCC-13) | Potency (MCC-26) | Potency (MKL-1) | Potency (MKL-2) | Potency (UISO) | Potency (WaGa) | Potency (C33A) | Potency (CAOV3) | Potency (CASKI) | Potency (Es-2) | Potency (HeLa) | Potency (Hek293T [6]) | Potency (JEG-3) | Potency (OV90)

O=c1[nH]c(=O)n([C@H]2CCCO2)cc1F
inactive: outcome (HaCat [1]) | max response (KB-3-1) 8.54% | max response (NIH3T3 [2]) -5.35% | outcome (HACAT [3]) | outcome (HEK293T [4]) | Potency (MCC-13) | Potency (MCC-26) | Potency (MKL-1) | Potency (MKL-2) | Potency (UISO) | Potency (WaGa) | Potency (C33A) | Potency (CAOV3) | Potency (CASKI) | Potency (Es-2) | Potency (HeLa) | Potency (Hek293T [6]) | Potency (JEG-3) | Potency (OV90)

OC[C@H]1O[C@H](O[C@]2(CCl)O[C@H](CCl)[C@@H](O)[C@@H]2O)[C@H](O)[C@@H](O)[C@H]1Cl
inactive: max response (HaCat [1]) -7.79% and -6.26% | outcome (KB-3-1) | max response (NIH3T3 [2]) -17.4% | outcome (NIH3T3 [2]) | outcome (HEK293T [4]) | Potency (MCC-13) | Potency (MCC-26) | Potency (MKL-1) | Potency (MKL-2) | outcome (NIH3T3 [5]) | Potency (UISO) | Potency (WaGa) | Potency (C33A) | Potency (CAOV3) | Potency (CASKI) | Potency (Es-2) | Potency (HeLa) | Potency (Hek293T [6]) | Potency (JEG-3) | Potency (OV90)

CC(=O)OCC(=O)[C@@]12N=C(C)O[C@@H]1C[C@H]1[C@@H]3CCC4=CC(=O)C=C[C@]4(C)[C@H]3[C@@H](O)C[C@@]12C
inactive: outcome (HaCat [1]) | max response (KB-3-1) 7.15% | max response (NIH3T3 [2]) -1.08% | outcome (HACAT [3]) | outcome (HEK293T [4]) | Potency (MCC-13) | Potency (MCC-26) | Potency (MKL-1) | Potency (MKL-2) | Potency (UISO) | Potency (WaGa) | Potency (C33A) | Potency (CAOV3) | Potency (CASKI) | Potency (Es-2) | Potency (HeLa) | Potency (Hek293T [6]) | Potency (JEG-3) | Potency (OV90)
